# Compound activity (PubChem BioAssay)
# HIF-2a block – HIF-2a inhibition. 786-0 RCC cells HIF-2a reporter, luciferase luminescence, overnight. AID 624352. inhibition, % at 18.8 µM. 360,000 tested, 0.72% active;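 active = inhibition of the luminescence signal of 40% or more relative to plate controls, in a single-dose primary screen at 18.75 µM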
# KKLEB cytotox – CF airway cell cytotoxicity counter-screen; KKLEB CF airway cells viability, ATPlite luminescence, overnight; hits give low values; cells stimulated with P. aeruginosa culture filtrate; activity change (cytotoxicity), % at 5 µM; 360,000 tested, 0.36% active;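 active = corrected activity change at or below -50% at 5 µM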
# TROY NFkB inh – inhibitors of TROY-dependent NF-kB signaling; Q293 LMP1-TROYcd NF-kB luciferase reporter, 4 h; inhibition, % at 10 µM; 360,000 tested, 0.98% active;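 active = compounds whose plate-normalised and pattern-corrected inhibition of the luciferase reporter signal at the single screening dose is 50% or more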
# TWEAK-Fn14 inh – TWEAK-Fn14 signaling inhibition; TWEAK-stimulated Fn14 reporter cells, luciferase luminescence, 8 h; inhibition, % at 10 µM; 360,000 tested, 2% active; AID 1159606; in the data active = inhibition above about 50%
# CF NFkB block – blocks PAF-induced NF-kB reporter in cystic fibrosis cells; 360,000 tested, 0.86% active; inhibition, % at 5 µM; AID 588850; KKLEB NF-kB-GFP reporter, GFP fluorescence overnight;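 active = at least 50% inhibition at 5 µM, scaled per plate between neutral and stimulator controls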;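 also: PAF is a Pseudomonas aeruginosa culture filtrate used as stimulus; plate controls were PAF-stimulated DMSO wells for no effect and unstimulated DMSO wells for full effect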
# Peg3 prom inh – Peg3 promoter activity inhibition | HeLa PEG-Prom luciferase reporter, luminescence, overnight | inhibition, % at 20 µM | 360,000 tested, 1.7% active | AID 588405;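 active = inhibition of at least 50% at 20 µM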
# * marks the source's active call; other numbers are inactive results. A selection: hits, their analogues and other compounds. The true share with any hit is near 4%.
SMILES,HIF-2a block,KKLEB cytotox,TROY NFkB inh,TWEAK-Fn14 inh,CF NFkB block,Peg3 prom inh
COc1cc(NC(=O)COc2ccccc2[N+](=O)[O-])ccc1NC(=O)c1cccs1,-170,-9,19,-44,30,57*
O=S(=O)(c1cnc(Cl)c(Cl)c1)N1CCc2ccccc21,22,3,10,22,-30,42
NC(c1csc(NC(=O)Nc2ccccc2)n1)C1CCCCC1 (configuration not stated),-11,-4,-13,-2,20,48
Cc1ccc(-c2nn(CC(=O)NCc3cc(-c4nn(C)c(=O)c5ccccc45)ccc3C)c(=O)c3ccccc23)cc1,2,8,7,24,0,70*
CCc1ccc(C2c3[nH]c4ccccc4c3CCN2C(=O)CN2CCN(CC)CC2)cc1 (configuration not stated),6,-19,8,-6,13,84*
O=C(Nc1cccc(Cl)c1)Nc1cccc(Cl)c1,-128,-14,-19,-8,20,-49
COCC(C)n1c(C)cc(C(=O)COC(=O)/C=C/c2cccc(F)c2)c1C (configuration not stated),17,-10,17,7,-9,9
COCCN(CC(=O)Nc1cccc(C)c1C)C(=O)c1cc(S(=O)(=O)N2CCCC2)ccc1C,3,-10,8,0,27,11
O=C(O)CN1C(=O)/C(=C\c2ccccc2OCc2ccc(Cl)cc2)SC1=S,-13,7,-33,-24,-2,-55
O=C(C[C@H]1C/C=C\C[C@H](Cc2ccc(F)cc2)C(=O)O[C@@H](c2ccccc2)CNC1=O)N[C@@H](CO)Cc1ccccc1,-1,-8,10,-10,-15,42
COc1ccccc1-c1n[nH]nc1C1=CC(=O)C[C@H](c2ccc(F)cc2)C1,23,-4,-5,1,16,28
CC(C)(C)c1ccc(C(=O)Nc2nnc(SCC(=O)NCC3CCCO3)s2)cc1 (configuration not stated),-1,-62*,6,71*,-2,-41
Cc1cc(C)c(O)c(-c2cc(C(=O)Nc3ccc(S(=O)(=O)N4CCOCC4)cc3)[nH]n2)c1,-5,3,70*,63*,7,59*
O=C(Nc1ccccc1)NC1CS(=O)(=O)CC1O (configuration not stated),-1,-11,6,-5,8,-6
CN1CCN(c2cc3c(c4c2[nH]c2ccccc24)C(=O)CC(C)(C)C3)CC1,-29,-30,1,19,22,107*
Oc1ccc(-c2csc(Nc3ccccn3)n2)cc1,-293,4,-27,6,-6,-315
Cc1ccc(C(=O)NCCN2C3=NC[C@H](Cc4ccc(O)cc4)N3C[C@H]2Cc2ccc(O)cc2)cc1Br,11,-1,5,-2,11,-4
Cc1ccc(C)c(OCCN2C(=O)NC3(CCc4ccccc4C3)C2=O)c1 (configuration not stated),16,-13,1,-13,2,6
CC1=NN(c2ccc(Cl)cc2)C(=O)C1C(c1cccc(O)c1)c1c(C)[nH]n(-c2ccc(Cl)cc2)c1=O (configuration not stated),-2,-17,40,50*,3,25
O=C(O)CN1C(=O)/C(=C\c2cc(Br)ccc2OCc2ccc(Cl)cc2Cl)SC1=S,2,8,87*,3,-6,1
CC(=O)C(Sc1nc(NC(C)(C)C)nc(N(C)C)n1)C(C)=O,-36,-20,-15,5,-2,-28
CCOc1ccc(C(=O)Nc2nnc(S(=O)(=O)N(C)Cc3ccco3)s2)cc1,-108,-17,-25,0,27,-5
CC1Sc2ccc(C(=O)Nc3ccccc3OC(F)F)cc2NC1=O (configuration not stated),-145,6,-20,-15,3,-193
CCn1c2ccccc2c2cc(N=C3SC(CC(=O)Nc4ccccc4)C(=O)N3C)ccc21 (configuration not stated),20,-52*,21,-1,56*,11
O=C1/C(=C/c2ccc(F)cc2)SC(=S)N1CC(=O)N1CCCCC1c1cccnc1 (configuration not stated),34,-6,16,-19,17,103*
SMILES,HIF-2a block,KKLEB cytotox,TROY NFkB inh,TWEAK-Fn14 inh,CF NFkB block,Peg3 prom inh
O=C(CCCN1C(=O)/C(=C/c2ccccc2Cl)SC1=S)N1CCOCC1,49*,2,9,29,3,28
Cc1cccc(-c2nc(=S)c3c(n2Cc2ccco2)CCCC3)c1,-21,-8,11,50*,-5,-7
O=C(CSc1nnc(-c2c[nH]c3ccccc23)o1)N(Cc1ccccc1)c1ccc(F)cc1,-76,20,31,64*,-4,3
Cc1cccc(NC(=O)c2nc[nH]c2C(=O)NCCCCCCNC(=O)c2[nH]cnc2C(=O)Nc2cccc(C)c2)c1,5,2,8,32,-24,45
COc1cccc(/C=N/Nc2ccc([N+](=O)[O-])cn2)c1O,78*,-91*,56*,89*,100*,59*
O[Si](CCCN1CCCCC1)(c1ccc(F)cc1)C1CCCCC1 (configuration not stated),-7,-17,-7,0,-13,-5
COc1cc(NC(=O)COC(C)=O)c(C)cc1[N+](=O)[O-],5,-15,-15,8,14,10
COc1cccc(C=NNC(=O)C(C)SC(C)C(=O)NN=Cc2cccc(OC)c2)c1 (configuration not stated),3,-5,-4,-4,5,6
CCOc1ccc(C(C)=O)cc1COc1cccnc1[N+](=O)[O-],22,-24,60*,39,19,19
O=C(NCCc1ccccc1)c1ccc(Cl)c(S(=O)(=O)N2CCOCC2)c1,-90,-5,-46,-17,2,-33
Cc1ccc(S(=O)(=O)n2ccc3c(OCCOCCNCc4ccc(F)cc4)cccc32)cc1,25,-34,46,-7,30,96*
NC(=O)c1c(NC(=O)c2ccc([N+](=O)[O-])o2)sc2c1CCCC2,7,-64*,-6,13,107*,99*
Nc1c(C(=O)NC2CC2)sc2nc3c(c(-c4ccco4)c12)CC/C3=C/c1ccco1,-3,-3,8,83*,-8,-7
COc1cccc(/C(O)=C2\C(=O)C(=O)N(c3ccccn3)C2c2cccc(OC)c2OC)c1 (configuration not stated),13,5,-4,0,8,12
Cc1ccc(-c2csc(Nc3ccccn3)n2)cc1,-4,-10,31,82*,-8,-18
O=C(c1ccc([N+](=O)[O-])cc1)N1CCc2ccccc21,-18,11,-13,2,-15,-14
Cc1ccc(-c2csc3ncnc(SCC(=O)NCc4ccc5c(c4)OCO5)c23)cc1,23,-2,12,23,8,18
CC(C)C(C(=O)NCc1ccco1)N(Cc1ccco1)C(=O)CNS(=O)(=O)c1ccccc1 (configuration not stated),-1,4,7,17,6,0
C#CCOCCOCCOCCNc1nc(N2CCN(C(=O)CCCCCCCCCCNC(=O)[C@H](CCCCN)n3cc(C)nn3)CC2)nc(N2CCN(C(=O)CCCCCCCCCCNC(=O)[C@@H]([C@H](C)O)n3cc(C)nn3)CC2)n1,5,11,-25,-1,-3,50*
CC(CCc1ccccc1)NC(=O)c1ccc(C(=O)NC(C)CCc2ccccc2)cc1 (configuration not stated),5,1,15,31,37,59*
CC(NC(=O)OC(C)(C)C)C(=O)Oc1cc2oc(=O)cc(-c3ccccc3)c2cc1Cl (configuration not stated),-18,-18,46,71*,82*,-7
O=C(CSc1c(Cl)cccc1Cl)N1CCC(c2nc3ccccc3s2)CC1,-15,-3,51*,19,6,10
CC(=O)NCCc1ccc(C(=O)CSc2nnc(C3CC3)n2C2CC2)cc1,-5,11,0,4,10,-14
